Bioassay records as filed in PubChem BioAssay.
This is a sample that favours compounds with a hit; in the whole collection about 2.9% have one here.
HEK293 viab: GF-AFC viability counterscreen for inhibitors of alpha-synuclein gene (SNCA) expression | Potency, µM (top dose mostly 57.1 µM), usual class: cytotoxic | HEK-293-SNCA-luc viability, GF-AFC fluorescence, 24 h | 150,000 compounds, 0.12% hits; note: nearly all actives have a fitted effect of over 30% in size
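HEK-293-SNCA-luc cells (1500/well) plated 24 h, then exposed 24 h to a dilution series; GF-AFC added 30 min at 37C, fluorescence 405/540 nm; normalised to medium-only and DMSO wells, Hill fit.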
SNCA expr inh: Primary qHTS assay for inhibitors of alpha-synuclein gene (SNCA) expression | HEK-293 SNCA-luciferase knock-in, luminescence, 24 h | Potency, µM (top dose mostly 57.2 µM), usual class: inhibitors | 140,000 compounds, 0.17% hits; note: nearly all actives have a fitted effect of over 45% in size
KDM5B inh: Primary screen for KDM5B Histone Demethylases FDH-coupled qHTS. 220,000 compounds, 2.6% hits. Potency, µM (doses to about 57.7 µM), actives largely listed as inhibitors. KDM5B demethylase, FDH-coupled NADH fluorescence (FDH is formaldehyde dehydrogenase); note: nearly all actives have a fitted effect of over 70% in size
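Measured: NADH fluorescence change, 30 min, RT. System: KDM5BΔAP 200 nM final, H3K4me3 peptide, α-KG, Fe(II), ascorbate, NAD⁺ plus FDH, pH 7.5 HEPES. Compounds: titrated, 10 min pre-incubation with enzyme.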
IP6K1 inh: Primary qHTS assay for small molecule inhibitors of Inositol hexaphosphate kinase 1 (IP6K1); Inositol hexakisphosphate kinase 1 (Homo sapiens), Q92551; IP6K1 kinase, ADP-Glo luminescence, 2 h; hits give low values; activity change, % (series mostly up to about 58 µM); 140,000 compounds, 0.81% hits; AID 1645851, 2021; in the data active = activity change below about -25%
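ADP-Glo luminescence measures ADP made by human IP6K1 during a 2 h RT reaction with ATP/IP6 (mix at 1.3 mM/130 uM); top library doses 57.5 and 19.1 uM final.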
Of the large screens only hits and unclear results are named; the others gave an inactive call. Unless noted, calls come from the whole dose curve; as a rule, active = well fitted curve in the direction sought with a large enough effect; inconclusive = small, poorly fitted or top-dose-only effect, or another doubt; inactive = no such curve, though single readings can be large; an effect the other way counts as inactive or inconclusive.

COC(=O)[C@@H]1CCCN1c1ccc(-c2nc(-c3ccccc3F)no2)cn1	SNCA expr inh 11µM, KDM5B inh 25µM
Cc1cccc(CN2CCCC3(CCN(C(=O)c4ccc(=O)[nH]c4)C3)C2=O)c1 (stereo not drawn)	KDM5B inh 13µM
COc1cccc(-c2cc3c(=O)n(CCNC(=O)Cc4cccs4)ccn3n2)c1	KDM5B inh inconclusive
O=C(COC(=O)c1ccccc1Br)Nc1nc(-c2ccccc2)cs1	none (no result: HEK293 viab, SNCA expr inh, IP6K1 inh)
COCc1nnc2n1CCC(NC(=O)c1ccn(C)n1)CC2 (stereo not drawn)	none
Cc1ccc2c(c1)N(CCC(=O)NCc1ccc(F)cc1)C(=O)CO2	KDM5B inh inconclusive
Cc1ccc(NC(=O)CCc2c[nH]c3ccccc23)cc1	none (no result: HEK293 viab, SNCA expr inh, IP6K1 inh)
COCCn1ccc2c(C3=CCOCC3)nc(-c3cccc(CO)c3)cc21	KDM5B inh 40µM
C=CCNC(=O)c1cnn2cc(C)ccc12	KDM5B inh 40µM
O=C(Cc1ccc2c(c1)CCC2)Nc1cc(C(F)(F)F)ccc1Cl	none (no result: HEK293 viab, SNCA expr inh, IP6K1 inh)
COc1ccc(NC(=O)c2cc3n(n2)CC(c2ccc4c(c2)OCO4)OC3)cc1Cl (stereo not drawn)	KDM5B inh 25.1µM
CCOC(=O)C1(Cc2ccccc2F)CCCN(C(=O)c2ccc(-n3ccnc3)cc2)C1 (stereo not drawn)	none
CCOc1ccccc1NC(=O)CC1CCCN(c2cnn(CC3CC3)c(=O)c2)C1 (stereo not drawn)	none
CC(C)Cc1nc2nccc(-c3ccco3)n2n1	KDM5B inh 25µM
O=C1C(c2ccccc2)=S=C2C=Cc3ccccc3N12	none (no result: HEK293 viab, SNCA expr inh, IP6K1 inh)
O=C(NC1CC1)c1ccc2nnc(-c3cccnc3)n2c1	KDM5B inh 112µM
Cn1c2c(c3ccccc31)CN(C(=O)Nc1ccccc1F)CC2	KDM5B inh 22µM
O=C(O)Cn1ccc2cc(OCCc3cccc(-c4cncnc4)c3)cnc21	KDM5B inh 28µM
c1ccc(-c2cnc(Nc3ccncc3)c3c2CCO3)cc1	KDM5B inh inconclusive
CC(C)(C)c1nc(CSc2n[nH]c(-c3ccccc3F)n2)no1	none (no result: HEK293 viab, SNCA expr inh, IP6K1 inh)
CCc1noc(-c2cccn3c(CNC(=O)c4ccccc4C)nnc23)n1	KDM5B inh 28µM
O=C(NCc1c[nH]c2ncccc12)c1cccc2[nH]ccc12	KDM5B inh 35µM
Cc1cc(C(=O)CSc2nc3cc([N+](=O)[O-])ccc3o2)c(C)n1C1CC1	none (no result: HEK293 viab, SNCA expr inh, IP6K1 inh)
c1ccc(CCc2nc3nccc(-c4ccco4)n3n2)cc1	KDM5B inh 25µM
C=CCNC(=O)c1cnn2c1CN(C(=O)c1cccnc1)CC2	none
O=C(CCc1ccccc1)N1CCC2(CC1)CN(c1ncccn1)CC2CO (stereo not drawn)	KDM5B inh inconclusive
CN(C)c1cccc(C(=O)N2CCC3(CC2)N=C(c2cccc(Br)c2)NO3)c1	KDM5B inh 32µM
O=C(c1cc(-c2cccc(C(F)(F)F)c2)c2cccn2n1)N1CCOCC1	SNCA expr inh inconclusive (no result: KDM5B inh)
Cc1cc(-c2cccc(CCOc3cnc4c(ccn4CC(=O)O)c3)c2)ccn1	KDM5B inh 35µM
COc1ccc(-c2ccnc3nc(C4CCC4)nn23)c(F)c1	KDM5B inh 28µM
COCCn1ccc2c(C3=CCOCC3)nc(-c3ccc4cn[nH]c4c3)cc21	KDM5B inh 40µM
Cc1cnn(CC(=O)N2CCC3(CC2)CN(c2ncccn2)CC3CO)c1 (stereo not drawn)	KDM5B inh 35µM
Nc1ccc2c(N3CCCCC3)ncnc2c1	KDM5B inh inconclusive
Cc1ccccc1C(=O)NC1CCN(Cc2ccc(-c3ccsc3)cc2)C1 (stereo not drawn)	none (no result: KDM5B inh)
Cc1cn2nc(C(=O)NCc3ccc(C(F)(F)F)cc3)cc2c(N2CCCC2)n1	KDM5B inh 28µM
CCCN(Cc1ccccc1)C(=O)c1cccs1	none (no result: HEK293 viab, SNCA expr inh, IP6K1 inh)
CN1Cc2cccn2CC1CNC(=O)c1cccs1 (stereo not drawn)	KDM5B inh 20µM
Cc1cn2nc(C(=O)NCc3ccc(Cl)cc3)cc2c(N2CCCC2)n1	KDM5B inh 32µM
COc1cc(F)ccc1-c1ccnc2nc(C3CCC3)nn12	KDM5B inh 28µM
O=C(NC1CCN(c2cc(-c3cccs3)[nH]n2)C1)c1ccc(F)c(F)c1 (stereo not drawn)	KDM5B inh 13µM
COc1cccc(C(=O)N[C@@H]2CN(c3ncccn3)C[C@H]2CN(C)C)c1	KDM5B inh 32µM
O=C(O)CCC(=O)N1Cc2ccccc2CC2(CCCN2CC2CCNCC2)C1 (stereo not drawn)	none
O=c1c2cc(-c3cccs3)nn2ccn1CC(O)c1cccc(Cl)c1 (stereo not drawn)	KDM5B inh 20µM
COc1ccc(-c2nc3cc(C)ccc3cc2CN2CCCC(CO)C2)cc1OC (stereo not drawn)	none
C=CCNC(=O)c1cnn2c1CN(C(C)=O)CC2	none
C=CCNC1=C2C[C@@H](C)C[C@H](OC)[C@@H](O)[C@@H](C)C=C(C)[C@H](OC(N)=O)[C@@H](OC)C=CC=C(C)C(=O)NC(=CC1=O)C2=O	SNCA expr inh inconclusive (no result: KDM5B inh, IP6K1 inh)
Cc1noc([C@H]2CCN(C(=O)CC3CCCC3)C[C@H]2NC(=O)C2CC2)n1	none (no result: KDM5B inh)
COCc1ccc2c(c1)c(OC(C)(C)C(=O)NCC1CCOCC1)nn2CCC(C)C	KDM5B inh 35µM
COCCCNC(=O)N[C@@H]1CN(c2ncccn2)C[C@H]1CN(C)C	KDM5B inh 32µM
CC(C)CNc1ccc2c(n1)C(C)(C(=O)N1CCOCC1)CN(Cc1ccccc1)C2 (stereo not drawn)	HEK293 viab inconclusive, KDM5B inh 31.6µM
COc1ccc(-c2nccc3c(=O)cc(N(C)C)oc23)cn1	KDM5B inh 40µM
CCCNC(=O)N1CCN2C(=O)c3cc(-c4cccc(C(F)(F)F)c4)ccc3NC(=O)[C@@H]2C1	KDM5B inh 31.6µM
CC(C)(Oc1nn(Cc2cccc(Cl)c2)c2ccccc12)C(=O)NC1CCOCC1	SNCA expr inh inconclusive, KDM5B inh inconclusive
O=C(Nc1ccc(Cl)cc1Cl)c1ccc2ccnn2c1	KDM5B inh inconclusive
Cc1ccccc1C(=O)N(C)Cc1ccc(-c2ccccc2)cc1	none
C#CCNC(=O)c1nc(-c2ccccc2OC)c2cnccn12	KDM5B inh 89µM
O=C1CO[C@H]2CN(Cc3ccncc3)C[C@H]2N1Cc1ccc(F)cc1	KDM5B inh 35µM
